SMN2 splice up: SMN2 splice variant enhancement; HEK293 SMN2-luciferase splicing reporter, luminescence, 30-36 h; Potency, µM (series often up to 46.1 µM), inactives show top-dose activity change, positive = activation, most hits filed as activators; 2.8% of 210,000 active; further: % of control where 0% means no effect; nearly all actives have a fitted effect of over 55% in size
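HEK293 cells carry an SMN2 […]–luciferase reporter in which exon 7 inclusion puts luciferase in frame. Cells were plated 10-12 h before compound addition, then incubated 30-36 h at 37C. ONE-Glo luminescence was read; sodium butyrate at 4.5 mM final served as control.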
ELG1 genotoxic: inducers of genotoxicity in HEK293T ELG1-luciferase cells; Potency, µM (titrated, usually from 46 µM), without a hit: at the top dose activity change, positive = activation, usual class: activators; HEK293T ELG1-luciferase reporter, luminescence, 16 h; 1.3% of 330,000 active; further: % of control where 0% means no effect; nearly all actives have a fitted effect of over 60% in size
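Reporter readout depends on ELG1 protein level, which increases with genetic stress. After 16 hr compound exposure at 37 °C, luciferase activity was quantified using ONE-Glo.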
FLuc modulator: firefly luciferase modulation, counter-screen for miR-21 project | purified FLuc, Km substrates, luminescence inhibition | Potency, µM (doses to about 57.5 µM), for the others: top-dose activity change, negative = inhibition, hits mostly inhibitors | 6.9% of 360,000 active | AID 588342 | P08659;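 further: plate controls were vehicle for no effect and reference inhibitor for full effect; nearly all actives have a fitted effect of over 55% in size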
Target sequence (P08659 whole entry, looked up): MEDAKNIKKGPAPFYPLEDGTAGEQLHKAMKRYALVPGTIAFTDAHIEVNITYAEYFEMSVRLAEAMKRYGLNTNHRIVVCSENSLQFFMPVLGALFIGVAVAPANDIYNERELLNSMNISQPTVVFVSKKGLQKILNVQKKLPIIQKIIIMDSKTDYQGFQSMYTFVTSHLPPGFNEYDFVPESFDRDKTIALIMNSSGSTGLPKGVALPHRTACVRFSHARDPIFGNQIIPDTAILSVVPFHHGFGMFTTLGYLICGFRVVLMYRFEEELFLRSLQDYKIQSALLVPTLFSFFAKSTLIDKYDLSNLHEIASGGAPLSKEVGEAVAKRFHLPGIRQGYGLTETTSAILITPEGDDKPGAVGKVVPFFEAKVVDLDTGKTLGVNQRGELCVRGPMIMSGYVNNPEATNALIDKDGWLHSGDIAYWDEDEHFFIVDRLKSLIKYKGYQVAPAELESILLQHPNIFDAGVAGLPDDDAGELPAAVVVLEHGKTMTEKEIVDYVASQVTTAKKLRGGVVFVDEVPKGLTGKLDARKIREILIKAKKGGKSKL
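Purified P. pyralis luciferase, 10 nM final, with Km-level 10 uM D-luciferin and 10 uM ATP in 50 mM Tris acetate pH 7.5, 10 mM Mg acetate, 0.01% Tween-20, 0.05% BSA; 6-point qHTS titration about 60 µM downward; luminescence read.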
Luc counter: blocks Kinase-Glo luciferase, a counter-screen artifact; Q27757; Kinase-Glo luciferase, ATP luminescence, 8 min; Potency, µM (top dose mostly 38.3 µM), for the others: at the top dose activity change, negative = inhibition, hits mostly inhibitors; 0.28% of 200,000 active; AID 1379; further: on the % scale 0 is the no-effect control and ±100 the full control effect; nearly all actives have a fitted effect of over 60% in size
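Kinase-Glo luciferase light output from ATP and luciferin was measured with 10 uM ATP, within the enzyme's linear range. Buffer: 50 mM imidazole pH 7.2, 50 mM KCl, 7 mM MgCl2, 0.01% Tween 20, 0.05% BSA; luminescence read after 8 min at ambient temperature.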
NPC1 promoter act: NPC1 promoter activation | Potency, µM (top dose mostly 9.22 µM), without a hit: top-dose activation, hits mostly activators | Huh7 NPC1 promoter luciferase reporter, 24 h | AID 485313 | 2.4% of 320,000 active; further: % of control where 0% means no effect; nearly all actives have a fitted effect of over 60% in size
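In 1536-well qHTS, Huh7 cells harboring an NPC1 promoter–luciferase construct received compound for 24 h; activation was quantified by luminescence following luciferase reagent addition.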
Rab9 promoter act: activates the Rab9 promoter; 2.8% of 320,000 active; AID 485297; Huh7 Rab9 promoter-luciferase reporter, luminescence, 24 h; Potency, µM (highest dose often 9.22 µM), for the others: at the top dose activation, negative = inhibition, usual class: activators; further: % of control where 0% means no effect; nearly all actives have a fitted effect of over 60% in size
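Measured in stably transfected Huh7 cells bearing a Rab9 promoter–luciferase construct: 24 h compound treatment at 37 °C, followed by luminescence detection.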
* marks the source's active call; other numbers are inactive results; u = inconclusive; x = not tested or not shown; [ ] = remark or other dose. A selection: hits, their analogues and other compounds. The true share with any hit is near 7.5%. The call rests on the fitted dose curve; in most records, active means well fitted curve in the direction sought with a large enough effect; inconclusive means small, poorly fitted or top-dose-only effect, or another doubt; inactive means no such curve, though single readings can be large; an effect the other way counts as inactive or inconclusive. Potency means the concentration at half of the fitted maximal effect.

SMILES | SMN2 splice up | ELG1 genotoxic | FLuc modulator | Luc counter | NPC1 promoter act | Rab9 promoter act
OC1CCCCC1 | -5.0% | 2.6% | -0.1% | x | 1.7% | -4.9%
O=C(Nc1ccc2c(c1)OCCO2)c1cncc(Br)c1 | 10µM* | u | 4.78µM* | -7.6% | 3.55µM* | 1.41µM*
CC1CC(C)CN(S(=O)(=O)CCNC(=O)c2ccc3c(c2)OCO3)C1 (stereo not given) | x | 2.7% | 3.0% | x | 1.4% | 0.8%
COc1ccc2[nH]c(C(=O)N3CCN(Cc4ccccc4)CC3)cc2c1OC | x | 6.1% | 15.1µM* | x | 0.7% | 4.3%
CCn1nc(C)c(/C=N/NC(=O)Cn2nccc2C)c1C | 19.9% | u | u | -4.5% | 26.8% | 24.7%
OCCCNCc1ccncc1 | 3.6%[9.22 µM] | x | x | -4.2%[7.66 µM] | x | x
Cc1ccc(NC(=S)Nc2ccc3cn[nH]c3c2)cc1 | 16.8% | -2.0% | u | -0.8% | 0.0% | -2.9%
O=C(COc1ccc2c(c1)CCC2)Nc1ccccn1 | x | u | 0.169µM* | x | 3.98µM* | 3.16µM*
Cc1ccccc1-c1ccccc1CN1[C@@H](C(C)C)COCCS1(=O)=O | x | -3.9% | x | x | x | x
COc1cccc(-c2nnc(SCc3cccnc3)o2)c1 | 12.0% | 13.2% | 23.9µM* | -10.4% | u | 3.98µM*
O=C(c1nc(-c2ccc(Cl)cc2)n2c1CCCCC2)N1CCN(c2ccccc2)CC1 | x | x | 0.8% | x | x | x
O=C(Nc1cccc(F)c1)N1CCC2(CC1)CCN(C(=O)c1ccncc1)CC2 | -21.8% | x | x | -3.6% | x | x
CC(=O)Nc1ccc(-c2cc(C(=O)O)c3ccccc3n2)cc1 | x | -1.5% | 3.38µM* | x | -3.0% | 0.5%
O=C(N/N=C/c1ccncc1)c1ccc(OCc2ccccc2)cc1 | x | 7.3% | -4.7% | x | -3.5% | 1.2%
CSc1ccccc1NC(=O)CN(C)C(=O)Cn1c(=O)oc2ccccc21 | x | -0.2% | 4.5% | x | -0.5% | -0.4%
CCn1c(C)nc2c(C)[n+](CC(=O)c3ccc(Br)cc3)ccc21 | 7.1% | 1.83µM* | u | -1.2% | 1.12µM* | 1µM*
N#C/C(=C\c1ccc(OC(=O)c2ccc(Cl)s2)cc1)c1nc2ccccc2[nH]1 | 17.8µM* | u | -2.2% | 2.3% | 20.7% | u
N#Cc1ccc(CC(C(=O)O)N2Cc3ccccc3C2=O)cc1 (stereo not given) | x | -5.5% | -2.8% | x | 0.0% | -3.7%
COc1cc(/C=C2\SC(=S)N(NC(=O)c3cccc(O)c3)C2=O)ccc1O | x | 0.2% | 10.7µM* | x | 3.0% | 20.0%
COc1cccc(C(=O)NC2C(=O)N3C(C(=O)O)=C(COC(C)=O)CSC23)c1 (stereo not given) | x | 0.1% | 21.3µM* | x | -0.1% | -2.4%
C/C(=N\NC(=O)CNC(=O)c1ccc2c(c1)OCCO2)c1ccco1 | x | 1.0% | -14.2% | x | 2.6% | 1.5%
COc1ccc(Nc2nc3ccccc3n3c(N)nnc23)cc1 | 15.9% | x | 9.53µM* | x | x | x
O=C(Nc1ccc2oc(-c3ccncc3)nc2c1)c1ccccc1Cl | 0.2% | x | u | x | x | x
O=c1oc(-c2cccc(S(=O)(=O)N3CCOCC3)c2)nc2ccccc12 | 10.0% | -21.1% | -12.6% | -1.6% | 2.3% | -5.6%
Cc1cccc(C(=O)N/N=C/c2ccc[nH]2)c1 | 9.3% | 12.8% | u | -4.1% | 5.3% | -0.2%
SMILES | SMN2 splice up | ELG1 genotoxic | FLuc modulator | Luc counter | NPC1 promoter act | Rab9 promoter act
O=C(Nc1ccccc1O)c1cc2cc(Br)ccc2oc1=O | x | u | u | x | 3.55µM* | u
Cc1cccc2c1ncc1c(=O)n(-c3ccccc3)[nH]c12 | x | u | 4.26µM* | x | 3.16µM* | 2.24µM*
Cc1cc(OCC(O)CNC(C)c2ccccc2)ccc1C(C)C (stereo not given) | x | -0.5% | -2.9% | x | 5.1% | -3.1%
CC(C)(C)c1ccc(C(=O)Nc2ccc(C(=O)NCc3cccnc3)cc2)cc1 | x | -21.4% | 12µM* | x | 4.5% | 15.2%
CSc1cccc(NS(=O)(=O)c2ccc3[nH]cc(C(=O)N4CCCCCC4)c(=O)c3c2)c1 | -0.5% | x | u | x | x | x
Cc1ccc(-c2cnc(-c3ccccc3C(=O)O)o2)cc1 | x | u | 13.5µM* | x | u | u
COc1ccc(-c2csc(C)n2)cc1OC | -13.2% | 14.4% | u | -5.6% | 2.3% | 8.4%
O=S(=O)(c1cccc(C(F)(F)F)c1)n1c(/C=C/c2ccccc2)nc2ccccc21 | x | x | 12µM* | x | x | x
Cc1cccc(NC(=O)c2ccc(Cn3nc(N4CCN(c5ccccc5)CC4)ccc3=O)o2)c1C | x | x | -8.9% | x | x | x
CC(C)Cc1cc(C(=O)Nc2ccc(F)cc2F)no1 | -3.0% | 16.4µM* | 10.7µM* | -15.4% | 12.3% | 14.5%
CC(C)NC(=O)C(c1ccc(F)cc1)N(Cc1ccco1)C(=O)CCC(=O)Nc1ccccn1 (stereo not given) | x | -2.8% | 0.5% | x | -1.9% | 5.9%
Nc1c(Cl)ncnc1N/N=C/c1cccc(O)c1 | x | 2.2% | 16.9µM* | x | 4.9% | -3.5%
CC1=NN(c2cccc(F)c2)C(=O)/C1=C/c1ccc(N(C)C)cc1 | x | -3.3% | 5.36µM* | x | 11.0% | 5.9%
CCC(=O)NC(=S)Nc1cccc(NC(=O)c2ccccc2C)c1 | 2.5% | -1.3% | u | 0.9% | -3.0% | -4.7%
O=C1/C(=C/c2ccc(O)cc2)SC(=S)N1Cc1cccnc1 | -4.0% | 7.5% | -4.7% | -1.7% | 1.9% | 0.4%
CC(=O)Nc1ccccc1C(=O)C(=O)Nc1ccc(C)c(F)c1 | 6.31µM* | u | u | -3.2% | 3.55µM* | 1.78µM*
O=C(Nc1nnc(-c2ccncc2)o1)c1cccc(N2C(=O)CCC2=O)c1 | -13.9% | 1.4% | -18.7% | 2.5% | -1.9% | 0.4%
Cc1snc(SCC(=O)c2ccc(Cl)cc2)c1C#N | -3.4% | 10.3% | u | 0.9% | u | u
O=C(NCC1COc2ccccc2O1)c1ccccc1 (stereo not given) | 12.6µM* | u | 12µM* | -1.8% | 3.98µM* | 4.47µM*
Cc1cccc(/C=C2\Oc3cc(OS(C)(=O)=O)ccc3C2=O)c1 | -12.8% | 8.6% | 16.9µM* | -0.9% | 21.9% | 16.0%
CSc1ccccc1NC(=O)CN1CCN(S(=O)(=O)c2ccccc2[N+](=O)[O-])CC1 | x | 0.8% | 1.6% | x | -1.0% | -15.2%
Cc1sc(NC(=O)CN(Cc2ccc(F)cc2)C(=O)C(C)(C)C)c(C(N)=O)c1C | -16.2% | -6.9% | -0.6% | 2.3% | 2.9% | -4.9%
N#Cc1c(NC(=O)c2cccnc2)sc2c1CCC2 | 3.3% | u | 9.53µM* | -6.1% | -15.9% | -5.2%
c1ccc2cc(C3=NCCN3)ncc2c1 | x | x | x | -0.9% | x | x
COc1ccc(C(=O)NCc2ccc(-c3nc4ccccc4s3)cc2)cc1 | -6.1% | -0.7% | 2.39µM* | -1.5% | 24.2% | 21.7%

Screening data as filed in PubChem BioAssay.
